The test system of the first experiment is PPARg:RXRa IVT, anti-PPARg (NR concentration 270 nM, RXRa partner concentration 90 nM). The experiment can be described thus: PBM binding z-score (relative to random genomic background probes); higher = stronger binding; sequences stand for … in GC…GCGATTGACAGCGTAGAATGAAGG
An outline of the steps:
(§1)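 Custom Agilent 4×180K protein-binding microarrays carried double-stranded probes. Their 34-nt variable regions held direct-repeat seeds, single-nucleotide variants, half-site ablations and random human genomic background sequences. Arrays were incubated 1 h with ligand-free nuclear receptor dimers in PBS pH 7.4, 2% milk, 0.02% Triton X-100, 1 mM DTT, 0.2 mg/mL BSA and 0.4 mg/ml salmon testes DNA. Antibodies against each partner (one per run) detected binding, and scanned fluorescence was regression-normalized. Binding z-scores use random background probes as reference.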
Sequence CCTAGTTGGTCAAAGTCACACACGCTATAGGTAC displayed a PBM binding z-score of 1.52.

Regarding CCTAGTTGGTCGAGGTCACACACGCTATAGGTAC, the PBM binding z-score is 3.16.

The sequence GATACAGGGTCAAGGCCAGAGTTCGCGTATTGAT displayed a PBM binding z-score of 3.98.

CCAACTAGGTCAAGGACAGTGAATCTCCGCACGC displayed a PBM binding z-score of 7.55.

Consider TCTTGTAGATCAGCATGTTAAGAAAGCTGGCCAA, for which the PBM binding z-score was -0.0359.

For the sequence ACTTACGGGTCAACGAGGTTATAGCGCGCGTATA, the PBM binding z-score worked out at 4.21.

For CGTCCAAGGTCAAAGATCAGTGAAGAGATGACGG, the PBM binding z-score was determined as 3.88.

CCTTACGGGTCGAGGTTATAGCACGGGTGGTACG: the PBM binding z-score came out at 0.508.

GCTGACAGGTGAAACGCAGGTAACTCAGGGTGGC: the PBM binding z-score was 0.804.

CCTACTGGTCCACGAAAGGTCATTGATTCAGTGA came in with a PBM binding z-score of 1.87.

Turning to CCAACTGGGGCAAGGTTACCATAACGCACAGCCA, the PBM binding z-score came out at 5.51.

On to GCTGCTAGGTCAGGTTGGTCACCTAACGGGTACG, for which the PBM binding z-score came out at 2.8.

As for CCGACTGGGGCAAAGGGTACCATACTCAGTACGA, the PBM binding z-score is 4.9.

ATCTCTAGGTAAGACTAAGTTCAGTGAAGAACGC had a PBM binding z-score of 1.37.

TCTATTAGTTTATTAGGGCAACCGAAACAGCGGA displayed a PBM binding z-score of 4.46.

CCTTACGGGCCACTCCAGGTTATAGCATCGGAGT: the PBM binding z-score worked out at 0.46.

Take TCTTGTAGATCAAGCACGTTAAGAAAGCCTGAGT: the PBM binding z-score worked out at 0.108.

The test system of a further experiment is PPARg DBDmut:RXRa IVT, anti-PPARg (DBD mutation: PPARg1 K132A/R137A, NR concentration 270 nM, RXRa partner concentration 90 nM). Described as above. The method, boiled down:
as §1
Turning to CTACCAAGGTGGACAAGGTCGTTGATTACTATTC, the PBM binding z-score is -1.17.

The sequence AGAGTGAGGTTAAGATCAGGGAAACAGAATACAT registered a PBM binding z-score of 0.929.

In the case of CCAGACAGGTGAAAGGGAACTCAGTCTGGTACGC, the PBM binding z-score was 0.273.

In turn, CGAACTAGGTCATGGACAGTGAATCTCCGCACGC displayed a PBM binding z-score of 2.01.

CGACCTAGGTCATCCAGGACAGTGAATACATTGA came in with a PBM binding z-score of -0.0715.

In turn, TAGCCTAGGTCATGCGGGCCACTATAGTGTCGGC had a PBM binding z-score of -0.194.

As to ACTAGCAGGCCCAGTTTGGGTCACTCAAACAAAG, the PBM binding z-score is -1.4.

As for TAGCCTAGGTCATTCAGGTGCCAGTATAGAAAGC, the PBM binding z-score was 0.483.

ATCCCTAGGTAAAGATAGTTCAGTGAATGCAAAT registered a PBM binding z-score of 0.379.

Regarding CAAACTAGGGCACCGGAAGGTCAAAGTCCGCATG, the PBM binding z-score stood at 1.16.

CCCCGGAGGACAACAGGAGGTCAGAGCTGCCAGA displayed a PBM binding z-score of -1.55.

Take CAAACTAGGTCAAGAGGGCAAAGTCCGCTTCCCG: the PBM binding z-score came to 4.28.

ATCCAAAGGTCGACGAGGTGAGTATACACCGTTT: the PBM binding z-score came to 0.787.

Sequence TATACAGGGTCAAACGCCAGAGTACGAATGTCGA showed a PBM binding z-score of 3.59.

Turning to ACTAGCAGGCCAAGTCTGGGTCACTCAAACAAAG, the PBM binding z-score is -0.209.

For GCAGACAGGTGAAACGCAGGTGACTCAGGGTGGC, the PBM binding z-score was -0.57.

ATCTGTAGGTAACCAAGTTCAGTGAATGCCGAAC: the PBM binding z-score is -0.123.

For CTTACTGGGCCATTCAGAGGTCATTGATCATATG, the PBM binding z-score worked out at 0.768.

Sequence ATACCAAGGTGATCGTGAGGTCGTTCATACTAAC displayed a PBM binding z-score of 0.827.

Sequence TAGCCTAGGTCATTCAGTGGCCAGTATAGAAAGC gave a PBM binding z-score of 0.204.

AGTCAAAGTTCCCTAGGTAACGTAAGATTCAGCT returned a PBM binding z-score of -0.729.

As for TCTTGTAGATCAAGCAGGTGAAGAAAGCCTGAGT, the PBM binding z-score turned out to be 0.265.

In turn, CCTAGTTGGTCAAAGTCACACACGCTATAGGTAC displayed a PBM binding z-score of 0.647.

As to CCTAGTTGGTCGAGGTCACACACGCTATAGGTAC, the PBM binding z-score turned out to be 1.31.

For GATACAGGGTCAAGGCCAGAGTTCGCGTATTGAT, the PBM binding z-score came out at 0.606.

Sequence CCAACTAGGTCAAGGACAGTGAATCTCCGCACGC displayed a PBM binding z-score of 1.93.

In turn, TCTTGTAGATCAGCATGTTAAGAAAGCTGGCCAA displayed a PBM binding z-score of -0.2.

Sequence ACTTACGGGTCAACGAGGTTATAGCGCGCGTATA showed a PBM binding z-score of 0.78.

Sequence CGTCCAAGGTCAAAGATCAGTGAAGAGATGACGG had a PBM binding z-score of 0.698.

CCTTACGGGTCGAGGTTATAGCACGGGTGGTACG gave a PBM binding z-score of -0.109.

Sequence GCTGACAGGTGAAACGCAGGTAACTCAGGGTGGC had a PBM binding z-score of -0.781.

As to CCTACTGGTCCACGAAAGGTCATTGATTCAGTGA, the PBM binding z-score amounted to 0.736.

Consider CCAACTGGGGCAAGGTTACCATAACGCACAGCCA, for which the PBM binding z-score is 0.138.

The sequence GCTGCTAGGTCAGGTTGGTCACCTAACGGGTACG displayed a PBM binding z-score of -1.27.

On to CCGACTGGGGCAAAGGGTACCATACTCAGTACGA, for which the PBM binding z-score was -0.131.

Turning to ATCTCTAGGTAAGACTAAGTTCAGTGAAGAACGC, the PBM binding z-score amounted to 0.418.

In the case of TCTATTAGTTTATTAGGGCAACCGAAACAGCGGA, the PBM binding z-score came out at 2.16.

Sequence CCTTACGGGCCACTCCAGGTTATAGCATCGGAGT registered a PBM binding z-score of -1.12.

TCTTGTAGATCAAGCACGTTAAGAAAGCCTGAGT came in with a PBM binding z-score of 0.449.

A further experiment relates to PPARg DBDmut IVT, anti-PPARg (DBD mutation: PPARg1 K132A/R137A, NR concentration 270 nM). Described as above. An outline of the steps:
as §1
Sequence CTACCAAGGTGGACAAGGTCGTTGATTACTATTC displayed a PBM binding z-score of 0.143.

Sequence AGAGTGAGGTTAAGATCAGGGAAACAGAATACAT came in with a PBM binding z-score of 0.933.

Sequence CCAGACAGGTGAAAGGGAACTCAGTCTGGTACGC came in with a PBM binding z-score of -0.448.

Take CGAACTAGGTCATGGACAGTGAATCTCCGCACGC: the PBM binding z-score is 1.53.

Sequence CGACCTAGGTCATCCAGGACAGTGAATACATTGA displayed a PBM binding z-score of 0.195.

As for TAGCCTAGGTCATGCGGGCCACTATAGTGTCGGC, the PBM binding z-score is 0.594.

ACTAGCAGGCCCAGTTTGGGTCACTCAAACAAAG had a PBM binding z-score of -0.708.

For TAGCCTAGGTCATTCAGGTGCCAGTATAGAAAGC, the PBM binding z-score was -0.0925.

ATCCCTAGGTAAAGATAGTTCAGTGAATGCAAAT displayed a PBM binding z-score of 0.507.

As for CAAACTAGGGCACCGGAAGGTCAAAGTCCGCATG, the PBM binding z-score was 0.324.

Sequence CCCCGGAGGACAACAGGAGGTCAGAGCTGCCAGA came in with a PBM binding z-score of -1.4.

As to CAAACTAGGTCAAGAGGGCAAAGTCCGCTTCCCG, the PBM binding z-score stood at 1.48.

In the case of ATCCAAAGGTCGACGAGGTGAGTATACACCGTTT, the PBM binding z-score turned out to be 0.209.

With TATACAGGGTCAAACGCCAGAGTACGAATGTCGA, the PBM binding z-score was 3.04.

For the sequence ACTAGCAGGCCAAGTCTGGGTCACTCAAACAAAG, the PBM binding z-score is -0.38.

The sequence GCAGACAGGTGAAACGCAGGTGACTCAGGGTGGC displayed a PBM binding z-score of -0.659.

In turn, ATCTGTAGGTAACCAAGTTCAGTGAATGCCGAAC gave a PBM binding z-score of 0.924.

On to CTTACTGGGCCATTCAGAGGTCATTGATCATATG, for which the PBM binding z-score was 1.22.

On to ATACCAAGGTGATCGTGAGGTCGTTCATACTAAC, for which the PBM binding z-score was found to be 0.877.

Regarding TAGCCTAGGTCATTCAGTGGCCAGTATAGAAAGC, the PBM binding z-score is -0.521.

As for AGTCAAAGTTCCCTAGGTAACGTAAGATTCAGCT, the PBM binding z-score worked out at 0.358.

TCTTGTAGATCAAGCAGGTGAAGAAAGCCTGAGT showed a PBM binding z-score of -0.33.

In turn, CCTAGTTGGTCAAAGTCACACACGCTATAGGTAC showed a PBM binding z-score of 0.822.

Sequence CCTAGTTGGTCGAGGTCACACACGCTATAGGTAC gave a PBM binding z-score of -0.295.

As for GATACAGGGTCAAGGCCAGAGTTCGCGTATTGAT, the PBM binding z-score was -0.0978.

For the sequence CCAACTAGGTCAAGGACAGTGAATCTCCGCACGC, the PBM binding z-score turned out to be 1.81.

TCTTGTAGATCAGCATGTTAAGAAAGCTGGCCAA gave a PBM binding z-score of 0.837.

Take ACTTACGGGTCAACGAGGTTATAGCGCGCGTATA: the PBM binding z-score is 1.28.

In turn, CGTCCAAGGTCAAAGATCAGTGAAGAGATGACGG registered a PBM binding z-score of -0.108.

Take CCTTACGGGTCGAGGTTATAGCACGGGTGGTACG: the PBM binding z-score was -1.51.

For the sequence GCTGACAGGTGAAACGCAGGTAACTCAGGGTGGC, the PBM binding z-score is -1.24.

Sequence CCTACTGGTCCACGAAAGGTCATTGATTCAGTGA registered a PBM binding z-score of -0.00763.

CCAACTGGGGCAAGGTTACCATAACGCACAGCCA came in with a PBM binding z-score of -0.27.

In the case of GCTGCTAGGTCAGGTTGGTCACCTAACGGGTACG, the PBM binding z-score is -1.36.

CCGACTGGGGCAAAGGGTACCATACTCAGTACGA: the PBM binding z-score is -0.788.

Sequence ATCTCTAGGTAAGACTAAGTTCAGTGAAGAACGC showed a PBM binding z-score of 0.902.

For TCTATTAGTTTATTAGGGCAACCGAAACAGCGGA, the PBM binding z-score is 2.42.

CCTTACGGGCCACTCCAGGTTATAGCATCGGAGT had a PBM binding z-score of -0.87.

For the sequence TCTTGTAGATCAAGCACGTTAAGAAAGCCTGAGT, the PBM binding z-score was 0.566.

For the origin of these results see the supplement of paper PMC6555819.
